“And” between values parts separate entries of the source, which are not always exact repeats. Equal values may be shown once. Values without a mark were called inactive. Inconclusive results are not listed. Entries that show only a call come without a potency. The source made the active and inactive calls. The call rests on the fitted dose curve; in most records, active means well fitted curve in the direction sought with a large enough effect in the repeat runs; inconclusive means weak or mixed curves; inactive means no such curve, though single readings can be large; an effect the other way counts as inactive or inconclusive.
Assays:
[1] = A CellTox Green Cytotoxicity Assay to monitor cytotoxicity in HEK293 cells - 40 hour (AID 1224871); further: nearly all actives have a fitted effect of over 45% in size; further: potency means the concentration at half of the fitted maximal effect
In short: (§1)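 Homogeneous no-lysis format: HEK293 cell suspension mixed with CellTox Green reagent, seeded, incubated 5 h at 37 C/5% CO2, then dosed by pintool with compound in DMSO.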

[2] = qHTS RealTime-Glo MT Cell Viability Assay in HEK293 cells - 16 hour (AID 1224872); further: nearly all actives have a fitted effect of over 50% in size; further: potency means the concentration at half of the fitted maximal effect
In short: (§2)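 Luminescence generated by NanoLuc from substrate produced by living HEK293 cells served as the viability signal. Each value reflects the reading at its stated time point during continuous 40 h compound exposure at 37 C.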

[3] = qHTS RealTime-Glo MT Cell Viability Assay in HepG2 cells - 8 hour (AID 1224873); further: nearly all actives have a fitted effect of over 55% in size; further: potency means the concentration at half of the fitted maximal effect
In short: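 HepG2 cells (600/well) mixed with RealTime-Glo MT reagent, settled 5 h at 37 C/5% CO2 before compound addition. Nonlytic NanoLuc luminescence from viable-cell prosubstrate reduction read repeatedly during 40 h treatment at 37 C.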

[4] = A CellTox Green Cytotoxicity Assay to monitor cytotoxicity in HEK293 cells - 24 hour (AID 1224875); further: nearly all actives have a fitted effect of over 45% in size; further: potency means the concentration at half of the fitted maximal effect
In short: as §1

[5] = A CellTox Green Cytotoxicity Assay to monitor cytotoxicity in HepG2 cells - 16 hour (AID 1224876); further: nearly all actives have a fitted effect of over 45% in size; further: potency means the concentration at half of the fitted maximal effect
In short: (§3)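 Fluorescent DNA-binding dye, 600 HepG2 cells/well, 5 h preincubation then compound in DMSO; same plates read at 0–40 h, 37 C.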

[6] = qHTS RealTime-Glo MT Cell Viability Assay in HepG2 cells - 32 hour (AID 1224877); further: nearly all actives have a fitted effect of over 55% in size
In short: (§4)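 Tox21 10K library screened in qHTS format on HepG2 cells carrying RealTime-Glo reagents. Compounds were added after a 5 h preincubation, and the luminescent signal from continuous culture was measured repeatedly during 40 h treatment.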

[7] = A CellTox Green Cytotoxicity Assay to monitor cytotoxicity in HepG2 cells - 24 hour (AID 1224878); further: nearly all actives have a fitted effect of over 45% in size; further: potency means the concentration at half of the fitted maximal effect
In short: as §3

[8] = A CellTox Green Cytotoxicity Assay to monitor cytotoxicity in HepG2 cells - 40 hour (AID 1224879); further: nearly all actives have a fitted effect of over 40% in size
In short: as §3

[9] = A CellTox Green Cytotoxicity Assay to monitor cytotoxicity in HEK293 cells - 32 hour (AID 1224881); further: nearly all actives have a fitted effect of over 40% in size; further: potency means the concentration at half of the fitted maximal effect
In short: as §1

[10] = A CellTox Green Cytotoxicity Assay to monitor cytotoxicity in HepG2 cells - 0 hour (AID 1224882); further: nearly all actives have a fitted effect of over 35% in size
In short: as §3

[11] = A CellTox Green Cytotoxicity Assay to monitor cytotoxicity in HepG2 cells - 32 hour (AID 1224883); further: nearly all actives have a fitted effect of over 50% in size; further: potency means the concentration at half of the fitted maximal effect
In short: as §3

[12] = A CellTox Green Cytotoxicity Assay to monitor cytotoxicity in HEK293 cells - 8 hour (AID 1224884); further: nearly all actives have a fitted effect of over 35% in size; further: potency means the concentration at half of the fitted maximal effect
In short: as §1

[13] = qHTS RealTime-Glo MT Cell Viability Assay in HepG2 cells - 16 hour (AID 1224885); further: nearly all actives have a fitted effect of over 50% in size; further: potency means the concentration at half of the fitted maximal effect
In short: as §4

[14] = qHTS RealTime-Glo MT Cell Viability Assay in HEK293 cells - 24 hour (AID 1224886); further: nearly all actives have a fitted effect of over 50% in size; further: potency means the concentration at half of the fitted maximal effect
In short: as §2

[15] = qHTS RealTime-Glo MT Cell Viability Assay in HEK293 cells - 8 hour (AID 1224887); further: nearly all actives have a fitted effect of over 50% in size; further: potency means the concentration at half of the fitted maximal effect
In short: (§5)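 Measured as luminescence from the same continuously cultured HEK293 wells at successive time points (0, 8, 16, 24, 32, 40 h) after compound addition. Reagent present from seeding; dosing at 5 h; incubation 37 C.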

[16] = A CellTox Green Cytotoxicity Assay to monitor cytotoxicity in HEK293 cells - 16 hour (AID 1224888); further: nearly all actives have a fitted effect of over 35% in size; further: potency means the concentration at half of the fitted maximal effect
In short: as §1

[17] = qHTS RealTime-Glo MT Cell Viability Assay in HepG2 cells - 0 hour (AID 1224889); further: nearly all actives have a fitted effect of over 50% in size; further: potency means the concentration at half of the fitted maximal effect
In short: as §4

[18] = A CellTox Green Cytotoxicity Assay to monitor cytotoxicity in HepG2 cells - 8 hour (AID 1224890); further: nearly all actives have a fitted effect of over 45% in size; further: potency means the concentration at half of the fitted maximal effect
In short: as §3

[19] = qHTS RealTime-Glo MT Cell Viability Assay in HEK293 cells - 40 hour (AID 1224874); conditions: RealTime-Glo luminescence; max response: stronger effect = lower value; further: nearly all actives have a fitted effect of over 50% in size; further: potency means the concentration at half of the fitted maximal effect
In short: as §5

[20] = qHTS RealTime-Glo MT Cell Viability Assay in HEK293 cells - 0 hour (AID 1224880); further: nearly all actives have a fitted effect of over 45% in size; further: potency means the concentration at half of the fitted maximal effect
In short: as §5

O=C(CCCCl)c1ccc(F)cc1
Potency [1]: inactive | Potency [2]: inactive | Potency [3]: inactive | Potency [4]: inactive | Potency [5]: inactive | Potency [6]: inactive | Potency [7]: inactive | Potency [8]: inactive | Potency [9]: inactive | Potency [10]: inactive | Potency [11]: inactive | Potency [12]: inactive | Potency [13]: inactive | Potency [14]: inactive | Potency [15]: inactive | Potency [16]: inactive | Potency [17]: inactive | Potency [18]: inactive

[F][Sn]([c]1ccccc1)([c]1ccccc1)[c]1ccccc1
Potency [1]: 1.55 µM (active) | Potency [2]: 0.549 µM (active) | Potency [3]: 1.74 µM (active) | Potency [19]: 436 nM (active) | Potency [4]: 3.47 µM (active) | Potency [5]: 1.74 µM (active) | Potency [7]: 2.19 µM (active) | Potency [9]: 1.74 µM (active) | Potency [10]: inactive | Potency [11]: 1.95 µM (active) | Potency [12]: 5.49 µM (active) | Potency [13]: 0.871 µM (active) | Potency [14]: 490 nM (active) | Potency [15]: 1.74 µM (active) | Potency [16]: 6.16 µM (active) | Potency [17]: inactive | Potency [18]: 2.45 µM (active)

N#CCCl
Potency [1]: inactive | Potency [2]: inactive | Potency [3]: inactive | Potency [4]: inactive | Potency [5]: inactive | Potency [6]: inactive | Potency [7]: inactive | Potency [8]: inactive | Potency [20]: inactive | Potency [9]: inactive | Potency [10]: inactive | Potency [11]: inactive | Potency [12]: inactive | Potency [13]: inactive | Potency [15]: inactive | Potency [16]: inactive | Potency [17]: inactive

CCN(CC)CCN1C(=O)CN=C(c2ccccc2F)c2cc(Cl)ccc21
Potency [1]: inactive | Potency [2]: inactive | Potency [3]: inactive | max response [19]: -8.22% | Potency [4]: inactive | Potency [5]: inactive | Potency [7]: inactive | Potency [20]: inactive | Potency [9]: inactive | Potency [10]: inactive | Potency [11]: inactive | Potency [13]: inactive | Potency [14]: inactive | Potency [15]: inactive | Potency [16]: inactive | Potency [17]: inactive | Potency [18]: inactive

S=C=NCCc1ccccc1
Potency [1]: 43.7 µM (active) | Potency [2]: 43.7 µM (active) | Potency [3]: inactive | Potency [19]: 49100 nM (active) | Potency [4]: 43.7 µM (active) | Potency [20]: inactive | Potency [9]: 49.1 µM (active) | Potency [10]: inactive | Potency [12]: inactive | Potency [13]: inactive | Potency [14]: 49100 nM (active) | Potency [16]: inactive | Potency [17]: inactive

O=C(Nc1ccc(F)cc1F)c1cccnc1Oc1cccc(C(F)(F)F)c1
Potency [1]: 53.8 µM (active) | Potency [2]: inactive | Potency [3]: inactive | max response [19]: 0.876% | Potency [4]: inactive | Potency [5]: inactive | Potency [7]: inactive | Potency [8]: inactive | Potency [20]: inactive | Potency [10]: inactive | Potency [11]: inactive | Potency [13]: inactive | Potency [15]: inactive | Potency [16]: inactive | Potency [17]: inactive | Potency [18]: inactive

C=Cc1cccc(CCl)c1
Potency [1]: inactive | Potency [2]: inactive | Potency [3]: inactive | max response [19]: 4.68% | Potency [4]: inactive | Potency [5]: inactive | Potency [7]: inactive | Potency [8]: inactive | Potency [9]: inactive | Potency [10]: inactive | Potency [11]: inactive | Potency [13]: inactive | Potency [14]: inactive | Potency [15]: inactive | Potency [17]: inactive | Potency [18]: inactive

Clc1ccc(C(c2ccc(Cl)cc2)C(Cl)Cl)cc1
Potency [1]: 55.8 µM (active) and 49 µM (active) | Potency [2]: 44.4 µM (active) and 43.6 µM (active) | Potency [3]: inactive | Potency [19]: 49.8 µM (active) and 43.6 µM (active) | Potency [5]: inactive | Potency [6]: inactive | Potency [7]: inactive | Potency [8]: inactive | Potency [20]: inactive | Potency [9]: 49 µM (active) | Potency [10]: inactive | Potency [11]: inactive | Potency [12]: inactive | Potency [13]: inactive | Potency [14]: 44.4 µM (active) and 43.6 µM (active) | Potency [15]: 44.4 µM (active) and 38.9 µM (active) | Potency [16]: inactive | Potency [17]: inactive

c1cc[n+]2c(c1)-c1cccc[n+]1CC2
Potency [1]: inactive | Potency [2]: inactive | Potency [3]: inactive | Potency [4]: inactive | Potency [5]: inactive | Potency [6]: inactive | Potency [7]: inactive | Potency [8]: inactive | Potency [20]: inactive | Potency [9]: inactive | Potency [10]: inactive | Potency [11]: inactive | Potency [12]: inactive | Potency [13]: inactive | Potency [14]: inactive | Potency [15]: inactive | Potency [16]: inactive | Potency [17]: inactive

Clc1ccc(C2(Cn3cncn3)OCCO2)c(Cl)c1
Potency [1]: inactive | Potency [2]: inactive | Potency [3]: inactive | Potency [4]: inactive | Potency [5]: inactive | Potency [6]: inactive | Potency [7]: inactive | Potency [8]: inactive | Potency [20]: inactive | Potency [9]: inactive | Potency [10]: inactive | Potency [11]: inactive | Potency [13]: inactive | Potency [14]: inactive | Potency [15]: inactive | Potency [16]: inactive | Potency [17]: inactive | Potency [18]: inactive

Brc1cccc(-c2ccccc2)c1
Potency [1]: 39.2 µM (active) | Potency [2]: inactive | Potency [3]: inactive | max response [19]: -11.2% | Potency [5]: inactive | Potency [7]: inactive | Potency [8]: inactive | Potency [20]: inactive | Potency [9]: 49.3 µM (active) | Potency [10]: inactive | Potency [11]: inactive | Potency [13]: inactive | Potency [14]: inactive | Potency [15]: inactive | Potency [17]: inactive | Potency [18]: inactive

Cc1ccc(C)c2ccccc12
Potency [1]: 38.9 µM (active) | Potency [2]: inactive | Potency [3]: inactive | max response [19]: -14.8% | Potency [5]: inactive | Potency [6]: inactive | Potency [7]: inactive | Potency [8]: inactive | Potency [20]: inactive | Potency [9]: 38.9 µM (active) | Potency [10]: inactive | Potency [11]: inactive | Potency [12]: inactive | Potency [13]: inactive | Potency [14]: inactive | Potency [17]: inactive | Potency [18]: inactive

COP(=S)(OC)Oc1ccc([N+](=O)[O-])c(C)c1
Potency [1]: inactive | Potency [2]: inactive | Potency [3]: inactive | max response [19]: -0.352% | Potency [4]: inactive | Potency [5]: inactive | Potency [7]: inactive | Potency [20]: inactive | Potency [9]: inactive | Potency [10]: inactive | Potency [11]: inactive | Potency [12]: inactive | Potency [13]: inactive | Potency [14]: inactive | Potency [15]: inactive | Potency [16]: inactive | Potency [17]: inactive | Potency [18]: inactive

O=C1C(Cl)=C(Cl)C(=O)C(Cl)=C1Cl
Potency [1]: 17.3 µM (active) and 19.5 µM (active) | Potency [2]: 27.4 µM (active) | Potency [3]: 43.5 µM (active) and 21.9 µM (active) | Potency [19]: 21.8 µM (active) and 21.9 µM (active) | Potency [4]: 21.8 µM (active) and 24.5 µM (active) | Potency [5]: 48.8 µM (active) and 19.5 µM (active) | Potency [7]: 24.5 µM (active) and 17.4 µM (active) | Potency [20]: 3.08 µM (active) and 9.77 µM (active) | Potency [9]: 21.8 µM (active) and 21.9 µM (active) | Potency [10]: inactive | Potency [11]: 21.8 µM (active) and 19.5 µM (active) | Potency [12]: inactive | Potency [14]: 24.5 µM (active) and 21.9 µM (active) | Potency [15]: 21.8 µM (active) | Potency [16]: inactive | Potency [17]: 9.74 µM (active) and 12.3 µM (active) | Potency [18]: 21.9 µM (active)

Reference: PubChem BioAssay (Tox21)
